Measured values taken from PubChem BioAssay AID602399 (Sanford-Burnham Center for Chemical Genomics, 2012).
Hit rate of the full screen: of about 360,000 compounds, about 2,800 (0.78%) were called active. No stated cut-off is given here; in the data, active means inhibition above about 26%; inactive means the rest. The full list was thinned out, with actives kept by preference.

tested on: Nicotinate-nucleotide adenylyltransferase NadD (Staphylococcus aureus N315); assay: inhibitors of S. aureus NadD, primary screen, biochemical, colorimetric, uHTS (AID 602399); details: purified NadD enzyme, colorimetric absorbance read-out; at 20 µM; active compounds read high

inhibition, inactive:
c1ccc(CN2CCC(N=C3NN=C(c4ccc5c(c4)OCCO5)CS3)CC2)cc1 17%, COc1cccc(CN(C)CC(=O)Nc2sc3c(c2C#N)CCC3)c1 -5.48%, Cc1c(C#N)c(NC(=O)c2ccccc2)n(Cc2ccccc2)c1C -5.49%, CN(C)c1nc(=Nc2cccc(Cl)c2)ss1 3.08%, CC(=O)N(c1ccc2oc(=O)sc2c1)S(=O)(=O)c1ccc(C)cc1 -4.06%, Cc1nc(N)nc(Cl)c1CCC1OCCO1 -2.19%, O=C(Cc1ccc(-n2c(=O)[nH]c3ccccc3c2=O)cc1)N1CCN(c2cccc(Cl)c2)CC1 6.86%, Cc1nc(-c2ccc(F)cc2)c(CC(=O)Nc2cc(S(=O)(=O)N3CCCCC3)ccc2C)s1 6.89%, Cc1c(Cl)c([N+](=O)[O-])nn1CCCC(=O)NC(C)c1ccccc1 (configuration not stated) 1.25%, NNC(=O)c1cccc(COCC(F)(F)C(F)F)c1 10.9%, CCOc1cc(/C=C2\C(=N)N3N=C(C)SC3=NC2=O)ccc1OCCOc1ccccc1 22.4%, COCCNC(=O)CN(Cc1ccco1)C(=O)CCC(=O)Nc1nccs1 -5.06%, CCOC(=O)C(Sc1ncc(C#N)c(N)n1)C(C)C (configuration not stated) 2.12%, CCSC1=NCCN1C(=O)c1ccc(S(=O)(=O)N(CC)CC)cc1 3.55%, CN(C)Cc1c(C(=O)N/N=C/c2ccccc2OCc2ccc(F)cc2)nnn1-c1nonc1N 5.11%, O=S(=O)(c1ccc(-c2ccccc2)cc1)N1CCCC1 -5.08%, COC(=O)c1cn(C)c2ccc(S(=O)(=O)N3CC(C)CC(C)C3)cc2c1=O (configuration not stated) 0.79%, Cc1ccc(C2CC(c3cccc(Br)c3)n3nc(N)nc3N2)cc1 (configuration not stated) 7.54%, Cc1ccc(S(=O)(=O)NCC(=O)N(CC(=O)NC(C)(C)C)Cc2cccs2)cc1 -3.65%, CC(C)CN1CCNC(=O)C1CC(=O)N(C)CC1CCOCC1 (configuration not stated) -2.31%, CCCCCCN1C[C@@H](O)[C@H](n2cc(COC(=O)c3ccccc3)nn2)C[C@@H]1c1ccc(Cl)cc1 7%, Clc1ccc(-c2cc(C3CCNCC3)[nH]n2)c(Cl)c1 -5.2%, Cc1c(S(=O)(=O)NCc2ccccc2)c(=O)n(C)c(=O)n1C -3.14%, Cc1cc(C)c2c(c1)cc(C)c1nnc(SCC(=O)Nc3cc(C)on3)n12 0.406%, COC(=O)c1cccc(N(CC(=O)NCC2CCCO2)C(=O)CCC(=O)Nc2cc(C)on2)c1 (configuration not stated) -10.6%, C/C(CC(=O)Nc1ccc(Cl)cc1)=N\NC(=O)C(=O)NCCO 2.33%, CCOc1ccccc1Nc1nnc(SCc2ccc(C(=O)OC)o2)s1 -2.72%, CCCN(CCC)c1ccc(C(O)c2nnc(-c3ccccc3)o2)cc1 (configuration not stated) 3.67%, Cc1ccc2cccc(O)c2[n+]1[O-] -2.68%, C=C(C)CNC(=S)N/N=C/c1ccccc1OCC(=O)O 11.3%, C=CCOc1ccccc1NC(=O)CN1C(=O)CNC1=O -2.12%, O=C(N/N=C/c1cccc(OC(=O)c2ccc([N+](=O)[O-])cc2)c1)c1cccnc1 -12.9%, CCOCCCN1C(=O)C2C(C(=O)Nc3ccc(OCC)cc3)C3C=CC2(O3)C1C(=O)NC1CCCCC1 (configuration not stated) -6.7%, O=C1CC2(CCCC2)Oc2ccc(Cl)cc21 -1.24%, CCc1c(C)c2c(C)[nH]nc2oc1=O -0.195%, O=C(OCc1cn(-c2ccc(Cl)c(Cl)c2)nn1)c1ccccc1Cl 0.666%, COc1cc(-c2nnn(CC(=O)NCc3ccccc3)n2)cc(OC)c1OC 1.36%, COc1c(F)c(F)c(-c2csc(N)n2)c(F)c1F -5.11%, O=[N+]([O-])c1ccc(Oc2ccc(F)cc2Br)c2ccncc12 4.81%, COc1ccc(CC(=O)Nc2c3c(nn2-c2cccc(Cl)c2)CS(=O)C3)cc1 (configuration not stated) 5.19%, COC(=O)[C@]12CCCCC=C1N(Cc1ccc(Cl)cc1Cl)C(=O)[C@H](CC(=O)NCc1cccc3ccccc13)C2 16.3%, O=C1CCCN2N=C(SCC(=O)Nc3ccc(Br)cc3)SC2=N1 0%, CC(C)CC1C(=O)N(Cc2cn(CC3CCCCC3)nn2)CCS(=O)(=O)N1Cc1ccc(-c2ccc(Cl)cc2)cc1 (configuration not stated) 2.74%, CCOc1ccc(CCN2C(=S)N([C@@H](CC(C)C)CN3CCC[C@@H]3CN3C(=S)NC[C@@H]3Cc3ccc(O)cc3)C[C@@H]2CC(C)C)cc1 26.6%, Cn1c(SCC(=O)N/N=C/c2ccc(O)c(O)c2)nc2ccccc21 -4.08%, CCN(CC)Cc1c(C(=O)N/N=C/c2cccc(OCc3ccc(F)cc3)c2)nnn1-c1nonc1N 13.1%, CC(=O)c1ccc(Nc2nc(C(N)c3ccccc3Cl)cs2)cc1 (configuration not stated) -4.95%, COC(=O)c1cc(Oc2ccc(S(=O)(=O)N3CCOCC3)cc2[N+](=O)[O-])cc(C(=O)OC)c1 1.67%, CCC1C(C#N)=C(SC)NC2=C1C(=O)CC(C)(C)C2 (configuration not stated) 0.666%, Cc1ccc(CC2CC(=O)N(c3nc(C)cc(C)n3)C2=O)cc1 (configuration not stated) -0.638%, C=CCN1C(=O)C(O)(CC(=O)c2ccccn2)c2ccccc21 (configuration not stated) 13.4%, CC(NC(=O)C(=O)N/N=C/c1ccc(Cl)cc1)c1ccccc1 (configuration not stated) -0.376%, COc1cc(/C=C(\C#N)C(=O)Nc2ccc3ccccc3c2)c([N+](=O)[O-])cc1OC 5.18%, Cn1cccc1Cc1nnc(SCC(=O)NCc2ccc3c(c2)OCO3)n1CCc1ccccc1 7.11%, CCCCCN(C(=O)CCC(=O)OCC(=O)NCc1ccc(OC)cc1)c1c(N)n(CCCC)c(=O)[nH]c1=O -7.19%, COc1ccc(Cc2nc3ccc(C(=O)NCC4CCOCC4)cc3o2)cc1OC 0%, O=c1c(-c2ccccc2)cnc2n1CCS2 -3.39%, COc1cc(OC)cc(C(=O)NNC(=O)Cc2cccs2)c1 10.7%

inhibition, active:
Cc1ccc(C(=O)COC(=O)c2cccc(N3C(=O)c4c(C)nc5ccccc5c4C3=O)c2)cc1C 29.7%, Cc1cc(C)c(C2C3=C(Nc4c2c(C)nn4-c2ccccn2)c2ccccc2C3=O)c(C)c1 (configuration not stated) 33.2%, O=C1Nc2cc(C(=O)N3CCN(c4ccc(F)cc4)CC3)ccc2NC1CSCc1cccc(F)c1 (configuration not stated) 36.8%, Nc1[nH]c(=S)nc2nc(-c3ccccc3)c(-c3ccccc3)nc12 31.3%, Cc1c(Cl)c([N+](=O)[O-])nn1Cc1ccc(C(=O)N/N=C\c2cc(Cl)ccc2O)o1 35.1%, O=C(Nc1ccc(NC(=O)c2cccs2)cc1)c1ccc2ccccc2c1 34.4%, CCC(c1nnnn1Cc1ccco1)N(Cc1cc2cc(OC)ccc2[nH]c1=O)C1CCCCC1 (configuration not stated) 31.2%, O=C(N/N=C/c1ccc(Cl)cc1)c1nc2ccc([N+](=O)[O-])cc2c(=O)[nH]1 42.6%, Cc1ccc(Cn2c(C)nc3c(c2=O)c2nc4ccccc4nc2n3Cc2ccco2)cc1 49%, COc1ccc(-n2c(SCC(=O)Nc3sc4c(c3C#N)CCCC4)nnc2-c2ccc(O)cc2)cc1 33.1%, CC(C)(C)C(=O)Nc1ccc(C(=O)N/N=C/c2ccccc2OC(=O)c2ccc(Cl)cc2Cl)cc1 38.5%, Cc1ccc(Cc2cnc(NC(=O)/C(C#N)=C/c3ccc(-c4cccc([N+](=O)[O-])c4)o3)s2)cc1 51.2%, CS(=O)(=O)c1sc2nc(-c3ccccc3)cc(-c3ccccc3)c2c1N 43.8%, CCCn1c(C(C)Nc2nc(-c3ccc(C)cc3)cs2)nc2cc(Cl)c(N3CCCCC3)cc21 (configuration not stated) 30.3%
